Hit rate of the full screen: of about 310,000 compounds, about 18,000 (5.8%) were called active. A call without a number means that no potency is given here. Roughly 22% stayed inconclusive and do not appear here. Calls come from the whole dose curve; as a rule, active = well fitted inhibition curve with a large enough effect; inconclusive = small, poorly fitted or top-dose-only effect, or another doubt; inactive = no such curve, though single readings can be large or run the other way. This excerpt belongs to a sample that is enriched for actives.
test: Primary qHTS for delayed death inhibitors of the malarial parasite plastid, 48 hour incubation; conditions: P. falciparum luciferase growth in erythrocytes; series mostly up to 28.7 µM
Outline: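 Luminescence readout; reporter = integrated firefly luciferase in P. falciparum. RBC culture at 2% hematocrit, 0.1% parasitemia final, 37 C/5% CO2; decreased signal taken as growth inhibition.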
Potency is the fitted concentration of half-maximal effect.

With `CN(C)S(=O)(=O)c1cccc(C(=O)OCC(=O)N2CCCC2=O)c1` as the molecule, how does the Potency read?
The Potency was “inactive”.

For `CC1CC1C(=O)OCC(=O)Nc1cccc(F)c1` (stereo not drawn), which Potency is on record?
Its Potency is “inactive”.

Which Potency does the source give for `COc1ccc(NC(=O)NN2CCN(C)CC2)c(OC)c1` here?
Its Potency is “inactive”.

With `CCOc1ccc(/C=N\NC(=O)c2c(C)nc3cc(C)ccn23)cc1` as the molecule, how does the Potency read?
Its Potency is “inactive”.

Which Potency does the source give for `Cn1c(=O)n(C)c2cc(S(=O)(=O)Nc3ccc(F)cc3)ccc21` here?
Its Potency is “inactive”.

For `CSCCC(NC(=O)c1ccc(Cl)cc1Cl)C(=O)NNC(=O)c1csc(N2CCOCC2)n1` (stereo not drawn), which Potency is on record?
The Potency was “inactive”.

For `CSCc1cc(N2CCOCC2)nc(SCc2ccc(Cl)cc2Cl)n1`, which Potency is on record?
The Potency was 13.1 µM (active).

With `Clc1ccc(CSc2nnc(/C=C/c3ccccc3)o2)c(Cl)c1` as the molecule, how does the Potency read?
The Potency was “inactive”.

Which Potency does the source give for `CSCc1cc(N(C)C)nc(SCc2ccc(Cl)cc2Cl)n1` here?
The Potency was 13.1 µM (active).

Which Potency does the source give for `Nc1cc(N)nc(SCc2ccc(Cl)cc2)n1` here?
Its Potency is “inactive”.

Which Potency does the source give for `CC(C)(CNC(=O)Cc1ccc(Cl)cc1Cl)N1CCOCC1` here?
Its Potency is “inactive”.

For `CCc1ccc(C(=O)COC(=O)c2ccco2)cc1`, which Potency is on record?
The Potency was “inactive”.

Which Potency does the source give for `O=C(NCc1ccco1)/C(=C/c1ccco1)NC(=O)c1ccccc1` here?
Its Potency is “inactive”.

With `CC1CCCN(S(=O)(=O)c2ccc(-c3ccc(=O)[nH]n3)o2)C1` (stereo not drawn) as the molecule, how does the Potency read?
The Potency was “inactive”.

For `COC(=O)C1(C)CC1(c1ccccc1)c1ccccc1` (stereo not drawn), which activity change, negative = inhibition is on record?
Its activity change, negative = inhibition is -9.84% [at 0.00184 µM] (inactive).

Which Potency does the source give for `Cc1ccccc1-n1cc(CNC(=O)C2CCC(=O)N(C3CC3)C2)cn1` (stereo not drawn) here?
The Potency was “inactive”.

With `CCN1CCN(C(=O)N(Cc2ccc(Cl)cc2)S(=O)(=O)c2ccc(C)cc2)CC1` as the molecule, how does the Potency read?
The Potency was “inactive”.

With `Cc1nn(C)cc1S(=O)(=O)N1CCN(c2ccc(F)cc2)CC1` as the molecule, how does the Potency read?
The Potency was “inactive”.

Which Potency does the source give for `Cc1ccc(CNC(=O)C(=O)c2cn(CC(=O)N3CCCC3)c3ccccc23)cc1` here?
Its Potency is “inactive”.

With `Oc1ccc(CN2CCN(c3ncccn3)CC2)cc1` as the molecule, how does the Potency read?
Its Potency is “inactive”.

With `CC1CCCN(CC(O)COCc2ccccc2)C1` (stereo not drawn) as the molecule, how does the Potency read?
Its Potency is “inactive”.

With `Oc1c(CN2CCCC2)cc(COCc2ccccc2)c2cccnc12` as the molecule, how does the Potency read?
Its Potency is 0.657 µM (active).

Which Potency does the source give for `Oc1c(CN2CCN(c3ccc(F)cc3)CC2)cc(Cl)c2cccnc12` here?
The Potency was 1.85 µM (active).

For `Cc1cccnc1NC(=O)c1cccc(S(=O)(=O)N2CCN(c3ccc(F)cc3)CC2)c1`, which Potency is on record?
The Potency was “inactive”.

Which Potency does the source give for `O=C(Cc1ccccc1)NNC(=O)C1CCN(c2ncccn2)CC1` here?
Its Potency is “inactive”.

With `CCOc1ccc(C(CC(=O)O)NC(=O)Cc2ccccc2)cc1OC` (stereo not drawn) as the molecule, how does the Potency read?
Its Potency is “inactive”.

Which Potency does the source give for `Nc1ccc(C(=O)N2CCN(S(=O)(=O)c3ccc(Cl)cc3)CC2)cc1[N+](=O)[O-]` here?
The Potency was 13.1 µM (active).

For `COc1cccc(CNS(=O)(=O)c2ccc3c(c2)CC(C)N3C(=O)C2CCC2)c1` (stereo not drawn), which Potency is on record?
The Potency was “inactive”.

Which Potency does the source give for `Cc1ccc(OCc2nc3ccccc3n2C)cc1` here?
The Potency was “inactive”.

Which Potency does the source give for `CCOC(=O)C1=C(C)N=C2c3ccccc3C(=O)C2C1c1ccc(Br)cc1` (stereo not drawn) here?
Its Potency is 9.28 µM (active).

With `Cc1cc(NC(=O)c2cc(-c3cccs3)on2)nn1Cc1ccc(Cl)cc1` as the molecule, how does the Potency read?
The Potency was 10.4 µM (active).

Which Potency does the source give for `Cn1c(O)c(C=Nc2ccc3c(c2)CCC3)c(=O)n(C)c1=O` here?
Its Potency is “inactive”.

Which Potency does the source give for `COc1ccc(S(=O)(=O)N2CCC(C(=O)NCCC(=O)NCc3cccc(OC)c3)CC2)cc1` here?
The Potency was “inactive”.

For `Cc1ccccc1Nc1c(-c2ccccc2)nc2ncccn12`, which Potency is on record?
The Potency was “inactive”.

Which Potency does the source give for `O=C(c1cc(-c2cccs2)on1)N1CCCCC1` here?
The Potency was “inactive”.

For `COC(=O)c1ccc(NC(=O)c2cc(Cl)ccc2OC)cc1`, which activity change, negative = inhibition is on record?
The activity change, negative = inhibition was -5.41% [at 5.75 µM] (inactive).

For `Cc1ccc(/C=N/NC(=O)CN2CCN(Cc3ccccc3)CC2)s1`, which Potency is on record?
The Potency was “inactive”.

For `O=C(CCNC(=O)c1ccccc1Cl)NCc1ccco1`, which Potency is on record?
The Potency was “inactive”.

Which Potency does the source give for `Cc1cccc(C)c1NC(=O)CNC(=O)c1ccc2c(c1)OCCO2` here?
Its Potency is “inactive”.

With `O=C(Nc1ccc(-c2cscn2)cc1)C1CCCN(Cc2ccc(CO)o2)C1` (stereo not drawn) as the molecule, how does the Potency read?
The Potency was “inactive”.

For `COc1ccc(OC)c(NC(=O)c2ccc3c(c2)C(=O)N(c2ccc(OC(C)=O)cc2)C3=O)c1`, which activity change, negative = inhibition is on record?
The activity change, negative = inhibition was 0.907% [at 0.00184 µM] (inactive).

For `Cc1ccc(Nc2nc(N)nc(CN3CCN(Cc4ccccc4)CC3)n2)cc1Cl`, which Potency is on record?
The Potency was “inactive”.

Which Potency does the source give for `CN(C)CCCN=Cc1c(O)n(Cc2ccco2)c(=O)[nH]c1=O` here?
The Potency was “inactive”.

For `Cc1cccc(C)c1Nc1c(-c2ccccc2O)nc2ncccn12`, which Potency is on record?
Its Potency is 2.94 µM (active).

For `COc1cc(-c2c(-c3ccc4c(c3)OCO4)noc2C)ccc1F`, which Potency is on record?
Its Potency is “inactive”.

With `CCc1c(C)nc(N)n2c(SCC(=O)NC3CCCCC3)nnc12` as the molecule, how does the Potency read?
The Potency was “inactive”.

With `COC(=O)COc1ccc2c(=O)c(Oc3ccccc3Br)coc2c1` as the molecule, how does the Potency read?
The Potency was “inactive”.

Which Potency does the source give for `CCC(c1nnnn1Cc1ccco1)N(CCc1ccccc1)Cc1cc2ccc(OC)cc2[nH]c1=O` (stereo not drawn) here?
Its Potency is 5.86 µM (active).

With `O/N=C(\C[n+]1ccccc1)c1ccc(Br)cc1` as the molecule, how does the activity change, negative = inhibition read?
The activity change, negative = inhibition was -29.6% [at 0.00184 µM] (inactive).

For `CC1CC(C)CN(c2ccc(S(=O)(=O)N3CCOCC3)cc2)C1` (stereo not drawn), which Potency is on record?
Its Potency is “inactive”.

Which Potency does the source give for `COc1ccccc1NC(=O)N1CCCC1C(=O)NCc1cccs1` (stereo not drawn) here?
The Potency was “inactive”.

Which Potency does the source give for `CN(C(=O)CN1C(=O)/C(=C/c2ccc(Cl)cc2)SC1=S)C1CCS(=O)(=O)C1` (stereo not drawn) here?
Its Potency is “inactive”.

With `CCc1nc(SCC(=O)Nc2ccccc2OC)n[nH]1` as the molecule, how does the Potency read?
The Potency was “inactive”.

For `CCN(CC(=O)Nc1cc(Cl)ccc1C)C(=O)CSCc1ccc(C)cc1`, which Potency is on record?
Its Potency is “inactive”.

For `CCOC(=O)c1nnn(-c2nonc2-n2cccc2)c1CN1CCC(C(=O)OCC)CC1`, which Potency is on record?
The Potency was 0.185 µM (active).

For `CCCCN(CC(=O)Nc1cccc(S(=O)(=O)N2CCCC2)c1)Cc1nc2ccccc2c(=O)[nH]1`, which Potency is on record?
The Potency was 3.7 µM (active).

Which Potency does the source give for `CCNC(=O)c1cccc(NC(=O)C2CC(=O)N(CCc3ccccc3)C2)c1` (stereo not drawn) here?
The Potency was “inactive”.

With `CCOc1ccc(-n2c(SCC(=O)OC)nc3sc4c(c3c2=O)CCN(C)C4)cc1` as the molecule, how does the Potency read?
The Potency was 0.928 µM (active).

With `O=C(NCCc1ccc(Cl)cc1)c1cccc(N2CCCC2=O)c1` as the molecule, how does the Potency read?
Its Potency is “inactive”.

For `COc1ccccc1C(=O)NCCC(=O)NC(C)CCc1ccccc1` (stereo not drawn), which Potency is on record?
Its Potency is “inactive”.

Which Potency does the source give for `Cc1ccnc(NC(=O)CCNS(=O)(=O)c2ccc(C)c(C)c2)c1` here?
Its Potency is “inactive”.

Which Potency does the source give for `CCN(CC)C(=O)C(=O)Nc1cccc(Br)c1` here?
The Potency was “inactive”.

For `Cc1cccc(N=C2SC(C)CN2C(=O)CN2C(=O)NC3(CCCC3)C2=O)c1` (stereo not drawn), which Potency is on record?
Its Potency is “inactive”.

With `Cc1ccc(C)c(-n2c(SCC(=O)O)nc3sc4c(c3c2=O)CCCC4)c1` as the molecule, how does the Potency read?
Its Potency is “inactive”.

For `CCOC(=O)c1nnn(-c2nonc2-n2cccc2)c1CN1CCOCC1`, which Potency is on record?
The Potency was 7.38 µM (active).

Which Potency does the source give for `COC(=O)/C=C/C(=O)NCc1ccco1` here?
Its Potency is “inactive”.

With `CCOc1ccc2[nH]c(=O)c(CN(CCCO)C(C)=O)cc2c1` as the molecule, how does the Potency read?
The Potency was “inactive”.

For `COc1cc(/C=C2\C(=N)N3N=C(CC(=O)N4CCOCC4)SC3=NC2=O)cc(OC)c1OC`, which Potency is on record?
Its Potency is “inactive”.
